PubChem BioAssay
Results filed as inconclusive are left out. The source made the active and inactive calls.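 Rule for the calls, unless noted: active = viability increase at or above a cutoff of the median across tested compounds plus 3 SD (cut at about 8.5% in these data, passing the limit was not always enough); inconclusive = some gains above the cutoff, reason not given; inactive = the rest.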

Legend:
[1] = reducers of endogenous Her2 protein level, primary screen, SKBR3 breast tumor cells, AlphaScreen, ATP viability (AID 461;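 active = Her2 level under about 52% in both replicate screens, with viability over 70% of control, limit read from the data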;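 for Her2 level: lower value means less Her2 protein in the cells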;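 for viability: percent of carrier control wells set as 100% viability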); conditions: 18-24 h, measured here: SKBR3 viability, ATP luminescence, at 10 µM
[2] = target: Receptor tyrosine-protein kinase erbB-2 (Homo sapiens) (UniProt P04626); experiment: as above; conditions: 18-24 h, at 10 µM, stronger effect = lower value
[3] = SK-BR-3 cell growth inhibitors, pilot screen, 24 h, human (AID 572;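 active = viability at or below 10% of carrier control in both of two separate runs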;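 note: compound exposure lasted between 18 and 24 h rather than exactly 24 h; 100% = carrier-treated control wells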); conditions: SK-BR-3 viability, CellTiter-Glo luminescence, at 10 µM, stronger effect = lower value
[4] = HUVEC growth inhibition – cell-based, human, primary screen (AID 575;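 active = viability at or below 30% in both replicate assays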;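 note: 100% = median of untreated cell wells with 0.1% DMSO on each plate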); conditions: HUVEC proliferation, CellTiter-Glo luminescence, 72 h; at 10 µM; stronger effect = lower value
[5] = growth inhibitors of H69AR lung tumor, primary screen, human, duplicate replicates (AID 580;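 active = viability at or under a set limit in both replicates, limit being median viability minus 3 SD, cut at about 48% in these data, passing the limit was not always enough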;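 note: 100% = mean luminescence of untreated wells and 0% = no signal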); conditions: H69AR lung tumor cells viability, ATP luminescence, 72 h; at 10 µM; stronger effect = lower value
[6] = reversal of MRP1-mediated doxorubicin resistance, pilot screen, H69AR cells, doxorubicin co-treatment (AID 601;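 active = viability loss from added drug above about 55%, and viability with drug at most 40%, in both replicates, limit read from the data, passing the limit was not always enough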); conditions: CellTiter-Glo, 72 h, at 10 µM; for differential viability (reversal): stronger effect = higher value
[7] = 384-well plate pilot, post-Golgi transport modulator project, inhibition of yeast transport mutant growth (AID 636; in the data active = inhibition above about 31%); conditions: absorbance 615 nm, about 18 h, stronger effect = higher value
[8] = growth suppression of yeast trafficking mutant, preliminary HTS, modulators of trafficking downstream of Golgi apparatus project, 1536-format plate, OD 615 nm (AID 637; in the data active = inhibition above about 30%); conditions: yeast transport mutant growth, absorbance 615 nm, 18 h; stronger effect = higher value
[9] = OD615 S. cerevisiae growth inhibition, permissive medium, pilot counter-assay, permissive growth control for S. cerevisiae lifespan shortening project (AID 705;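 active = growth inhibition above 25% in both replicates, a cutoff set 3 SD above the mean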); conditions: OD615, 24 h, at 10 µM, stronger effect = higher value
[10] = Restrictive medium S. cerevisiae growth inhibition, OD615, pilot screen of yeast lifespan reduction project, restrictive growth control (AID 706;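 active = growth inhibition above a set limit, 3 SD over mean compound inhibition, in both replicates, cut at about 43% in these data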;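 note: modified DeaD lifespan yeast strain shifted to restrictive glucose medium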); conditions: OD615, 48 h, at 10 µM, stronger effect = higher value
[11] = viability gain of MRP-1-high H69AR cells under doxorubicin, pilot screen, MRP-1 activator project, CellTiter-Glo, duplicate (AID 807); conditions: H69AR viability with doxorubicin, CellTiter-Glo luminescence; at 10 µM; stronger effect = higher value;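 note: compound pretreatment 18-22 h then 72 h combined with doxorubicin; 0% = doxorubicin alone and 100% = vehicle without doxorubicin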
[12] = growth suppression of beta-catenin knockout HCT116, pilot screen, human colon tumor cells (AID 823;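 active = cell viability at or below a set limit in both duplicate runs, the limit being the all-compound median minus 4 SD, cut at about 23% in these data, passing the limit was not always enough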;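 note: 0% = wells killed by 20 µM Hyamine and 100% = untreated DMSO cell wells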); conditions: CellTiter-Glo, 60 h, at 10 µM, stronger effect = lower value
[13] = growth suppression of PTEN-deleted HCT116, pilot screen, cell-based, HCT116 clonal line, CellTiter-Glo (AID 824;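 active = viability at or below 27.92% in each of two runs, the all-compound median minus 4 SD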;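 note: 0% = 20 µM Hyamine control and 100% = vehicle cell control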); conditions: 60 h, at 10 µM, stronger effect = lower value
[14] = inhibitors of the yeast RAM network, pilot screen, dse1pr::URA3 reporter, 5-FOA selection (AID 869;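 active = inhibition over a set limit, the all-compound mean plus 3 SD, in both replicate runs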;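 note: 0% = DMSO wells with no growth and 100% = 10 µM 1-NA-PP1 with full growth; RAM network block rescues cells from 5-FOA so hits raise OD615 growth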); conditions: S. cerevisiae dse1pr::URA3 5-FOA growth, OD615, 2 d; at 10 µM; stronger effect = higher value; strain carries analog-sensitive mutant Cbk1 kinase
[15] = RAM signaling pathway blockade in yeast – S. cerevisiae, Pdr1DBD-CYC8 efflux-inhibited sensitized strain, primary screen (AID 1298;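 active = RAM network inhibition above 8.4% in each of two replicates, 3 SD over the compound average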;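 note: 0% = DMSO untreated cells without growth and 100% = 10 µM 1-NA-PP1 full growth; higher means more yeast growth rescued from 5-FOA killing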); conditions: S. cerevisiae cbk1-as DSE1-URA3 strain, 5-FOA growth OD615, 2 d; at 50 µM; stronger effect = higher value
[16] = H69AR cells + 2 uM doxorubicin, measured here: viability with 2 uM doxorubicin, stronger effect = lower value
[17] = H69AR cells, compound alone cytotoxicity

Sequence of Receptor tyrosine-protein kinase erbB-2 (Homo sapiens) (P04626 whole entry, looked up): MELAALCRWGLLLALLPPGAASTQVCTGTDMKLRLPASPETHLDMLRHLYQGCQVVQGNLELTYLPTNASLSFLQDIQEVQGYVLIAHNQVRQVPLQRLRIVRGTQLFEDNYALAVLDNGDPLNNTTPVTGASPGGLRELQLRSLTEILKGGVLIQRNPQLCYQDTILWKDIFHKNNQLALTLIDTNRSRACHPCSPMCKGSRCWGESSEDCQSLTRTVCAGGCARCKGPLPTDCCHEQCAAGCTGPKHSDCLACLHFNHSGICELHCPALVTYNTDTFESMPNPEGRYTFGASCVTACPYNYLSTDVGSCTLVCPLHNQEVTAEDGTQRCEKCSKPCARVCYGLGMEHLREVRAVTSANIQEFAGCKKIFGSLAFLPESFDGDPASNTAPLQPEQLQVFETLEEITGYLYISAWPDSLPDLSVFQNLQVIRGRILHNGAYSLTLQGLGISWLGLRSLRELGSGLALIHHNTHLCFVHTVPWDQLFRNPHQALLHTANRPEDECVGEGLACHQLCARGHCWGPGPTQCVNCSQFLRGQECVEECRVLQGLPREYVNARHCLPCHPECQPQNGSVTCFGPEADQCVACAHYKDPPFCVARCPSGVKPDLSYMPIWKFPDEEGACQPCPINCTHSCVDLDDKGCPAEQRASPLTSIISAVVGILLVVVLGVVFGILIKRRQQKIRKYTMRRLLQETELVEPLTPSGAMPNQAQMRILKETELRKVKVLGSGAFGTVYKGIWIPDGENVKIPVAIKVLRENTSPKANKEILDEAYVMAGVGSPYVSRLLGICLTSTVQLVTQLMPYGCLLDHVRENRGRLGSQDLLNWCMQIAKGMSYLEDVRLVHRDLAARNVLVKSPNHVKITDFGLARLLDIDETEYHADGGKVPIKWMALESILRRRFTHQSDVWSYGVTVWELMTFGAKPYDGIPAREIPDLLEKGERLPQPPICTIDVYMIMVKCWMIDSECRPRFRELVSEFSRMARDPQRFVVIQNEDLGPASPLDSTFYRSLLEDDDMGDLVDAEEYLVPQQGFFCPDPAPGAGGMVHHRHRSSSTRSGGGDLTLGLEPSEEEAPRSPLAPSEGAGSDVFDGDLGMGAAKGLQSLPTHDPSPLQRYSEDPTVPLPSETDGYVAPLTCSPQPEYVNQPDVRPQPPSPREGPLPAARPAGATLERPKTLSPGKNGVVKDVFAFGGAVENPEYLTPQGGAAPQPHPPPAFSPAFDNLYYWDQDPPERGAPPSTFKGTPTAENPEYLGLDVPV

Structure (SMILES) | viability [1] [%] | Her2 level [2] | viability [3] | viability [4] | viability [5] | differential viability (reversal) ([6]; H69AR cells + 2 uM doxorubicin) | viability [6, 16] [%] | viability [6, 17] [%] | inhibition [7] | inhibition [8] | growth inhibition [9] | growth inhibition [10] | viability increase [11] | viability [12] | viability [13] | inhibition [14] | RAM network inhibition [15]
O=C(Nc1ccc2snnc2c1)N1CCN(c2ccccc2)CC1 | 81.5 | 86% (inactive) | 81.5% (inactive) | 75.4% (inactive) | 85.3% (inactive) | -7.63% (inactive) | 92.9 | 85.3 | -0.38% (inactive) | -2.33% (inactive) | -13.7% (inactive) | -17.1% (inactive) | -2.11% (inactive) | 85.2% (inactive) | 79.4% (inactive) | 1.3% (inactive) | 5.24% (inactive)
COc1ccccc1N1CCN(C(=O)c2cc(C3CC3)on2)CC1 | 84 | 110% (inactive) | 84% (inactive) | 80.8% (inactive) | 86.5% (inactive) | -6.73% (inactive) | 93.2 | 86.5 | -0.64% (inactive) | -3.5% (inactive) | -9.72% (inactive) | 0.825% (inactive) | 0.32% (inactive) | 98.5% (inactive) | 103% (inactive) | 0.905% (inactive) | 2.48% (inactive)
N#CCCN1CCN(S(=O)(=O)c2ccc(S(=O)(=O)NC3CCCCC3)cc2)CC1 | 103 | 105% (inactive) | 103% (inactive) | 98.9% (inactive) | 100% (inactive) | 12.5% (inactive) | 87.5 | 100 | -2.69% (inactive) | 3.67% (inactive) | -1.9% (inactive) | -5.03% (inactive) | -0.74% (inactive) | 103% (inactive) | 97.8% (inactive) | 1.02% (inactive) | 5.92% (inactive)
CC(C)C(=O)Nc1ccc(-c2nc3cccnc3o2)cc1 | 93.5 | 82% (inactive) | 93.5% (inactive) | 128% (inactive) | 95.2% (inactive) | -4.14% (inactive) | 99.4 | 95.2 | 1.03% (inactive) | -5.33% (inactive) | -11.7% (inactive) | -2.21% (inactive) | 1.32% (inactive) | 101% (inactive) | 104% (inactive) | 2.22% (inactive) | 1.35% (inactive)
COC(=O)c1ccsc1NC(=O)CN1C(=O)CCC1=O | 83.5 | 121% (inactive) | 83.5% (inactive) | 83.1% (inactive) | 91.6% (inactive) | 22.4% (inactive) | 69.2 | 91.6 | -1.33% (inactive) | 15.7% (inactive) | -2.7% (inactive) | -9.07% (inactive) | -1.57% (inactive) | 100% (inactive) | 98.7% (inactive) | -0.08% (inactive) | 0.15% (inactive)
COc1ccc(CNC(=O)c2cnc3n(c2=O)CCS3)cc1 | 81.5 | 87.5% (inactive) | 81.5% (inactive) | 90.6% (inactive) | 94.9% (inactive) | -3.02% (inactive) | 97.9 | 94.9 | -3.87% (inactive) | -2.17% (inactive) | 5.72% (inactive) | 4.27% (inactive) | -1.21% (inactive) | 95.8% (inactive) | 98.3% (inactive) | 3.5% (inactive) | 2.5% (inactive)
Cc1ccnc(NC(=O)C2CCCN(S(=O)(=O)c3cnc[nH]3)C2)c1 (stereo not given) | 95.5 | 104% (inactive) | 95.5% (inactive) | 94.7% (inactive) | 105% (inactive) | 8% (inactive) | 97.4 | 105 | 0.8% (inactive) | -2.79% (inactive) | 1.41% (inactive) | -5.85% (inactive) | -1.81% (inactive) | 97.3% (inactive) | 96.1% (inactive) | 0.925% (inactive) | 3.67% (inactive)
O=C(O)c1ccc(-c2ccc(O)c(F)c2)cc1 | 94 | 167% (inactive) | 94% (inactive) | 92.8% (inactive) | 82.9% (inactive) | -5.75% (inactive) | 88.6 | 82.9 | -0.4% (inactive) | 1.5% (inactive) | -8.37% (inactive) | 12.1% (inactive) | -2.66% (inactive) | 99.3% (inactive) | 97.4% (inactive) | -0.17% (inactive) | -2.4% (inactive)
COc1cc(NC(=O)C2CCCN2S(=O)(=O)c2cccc3cccnc23)cc(OC)c1OC (stereo not given) | 72 | 81% (inactive) | 72% (inactive) | 87.6% (inactive) | 82.2% (inactive) | -6.16% (inactive) | 88.3 | 82.2 | -1.67% (inactive) | 1.5% (inactive) | 0.6% (inactive) | -10.7% (inactive) | -5.34% (inactive) | 79.4% (inactive) | 79.4% (inactive) | 0.905% (inactive) | 2.32% (inactive)
CC(=O)N1CCc2c(sc(NC(=O)c3ccc(S(=O)(=O)N(C)C)cc3)c2C#N)C1 | 83.5 | 105% (inactive) | 83.5% (inactive) | 73.3% (inactive) | 87.5% (inactive) | 5.97% (inactive) | 81.5 | 87.5 | -2.27% (inactive) | -5.41% (inactive) | -4.59% (inactive) | 4.39% (inactive) | -3.73% (inactive) | 104% (inactive) | 94.3% (inactive) | 0.115% (inactive) | 1.67% (inactive)
